Results taken from PubChem BioAssay (Tox21).
Where “and” joins values, the source holds several entries; their conditions need not be identical. Equal values may be shown once. Inconclusive results are not listed. Calls of active or inactive are those of the source. Unless noted, calls follow the shape of the dose curve; as a rule, active = well fitted curve in the direction sought with a large enough effect in the repeat runs; inconclusive = weak or mixed curves; inactive = no such curve, though single readings can be large; an effect the other way counts as inactive or inconclusive.

Tests used:
[1] = qHTS assay to identify small molecule antagonists of the glucocorticoid receptor (GR) signaling pathway - cell viability counter screen (AID 720693); also: nearly all actives have a fitted effect of over 55% in size
[2] = qHTS assay for identifying genotoxic compounds that show differential cytotoxicity against isogenic chicken DT40 cell lines with known DNA damage response pathways - Rad54/Ku70 mutant cell line (AID 743015); also: nearly all actives have a fitted effect of over 60% in size; also: potency is read from the fitted curve at half-maximal effect
[3] = qHTS assay to identify small molecule antagonists of the androgen receptor (AR) signaling pathway - cell viability counter screen (AID 743033; also: nearly all actives have a fitted effect of over 45% in size)
[4] = qHTS assay to identify small molecule antagonists of the androgen receptor (AR) signaling pathway using the MDA cell line - cell viability counter screen (AID 743041; also: nearly all actives have a fitted effect of over 45% in size)
Method in brief: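 Viability counter screen run alongside the AR antagonist reporter: cells seeded 5 h before compound, R1881 added, 16 h incubation at 37C without CO2, fluorescent CellTiter-Fluor signal quantified.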

[5] = qHTS assay to identify small molecule antagonists of the thyroid receptor (TR) signaling pathway - cell viability counter screen (AID 743064); also: nearly all actives have a fitted effect of over 50% in size
Method in brief: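 Same-well viability check: GH3.TRE-Luc cells stimulated with 1 nM T3 alongside test compound for 23.5 h, followed by CellTiter-Fluor fluorescence.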

[6] = qHTS assay to identify small molecule antagonists of the thyroid receptor (TR) signaling pathway (AID 743065); also: series mostly up to about 70 µM; nearly all actives have a fitted effect of over 55% in size
Method in brief: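 GH3.TRE-Luc rat pituitary cells carrying two TR response elements driving luciferase were plated for 4 h, given compound plus 1 nM T3 (final), and incubated 23.5 h at 37 C. ONE-Glo luminescence measured reporter inhibition; CellTiter-Fluor fluorescence tracked cytotoxicity.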

[7] = system: thyroid hormone receptor (rat, GH3 cells); assay: qHTS assay to identify small molecule agonists of the thyroid receptor (TR) signaling pathway (AID 743066; calls by dose curve)
[8] = qHTS assay to identify small molecule antagonists of the estrogen receptor alpha (ER-alpha) signaling pathway - cell viability counter screen (AID 743074; calls by dose curve;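 also: HEK293 cells carrying ER-alpha-UAS-bla reporter stimulated with 17beta-estradiol; nearly all actives have a fitted effect of over 45% in size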)
[9] = qHTS assay to identify small molecule antagonists of the estrogen receptor alpha (ER-alpha) signaling pathway using the BG1 cell line - cell viability counter screen (AID 743081);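 also: compound given together with 17beta-estradiol as the ER stimulus; series mostly up to about 70 µM; nearly all actives have a fitted effect of over 45% in size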
[10] = target: Aromatase (Homo sapiens) (UniProt P11511); assay: qHTS assay to identify aromatase inhibitors (AID 743083); also: series mostly up to about 70 µM; nearly all actives have a fitted effect of over 55% in size
[11] = target: Androgen receptor (Homo sapiens) (UniProt P10275); assay: qHTS assay to identify small molecule antagonists of the androgen receptor (AR) signaling pathway (AID 743035; active = well fitted inhibition curve with a large enough effect in the signal ratio in the repeat runs, not every such curve was filed as active; the % refers to the signal ratio)
Method in brief: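 HEK293 cells stably carrying UAS-beta-lactamase reporter, 2,000/well, given compounds plus R1881 agonist and incubated 16 h at 37C. LiveBLAzer B/G FRET substrate then added for 2 h at room temperature before fluorescence reading.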

[12] = target: Androgen receptor (Homo sapiens) (UniProt P10275); assay: qHTS assay to identify small molecule agonists of the androgen receptor (AR) signaling pathway (AID 743036; active = well fitted activation curve with a large enough effect in the signal ratio in the repeat runs, with a control signal flat, not every such curve was filed as active; the % refers to the signal ratio)
Method in brief: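 Agonist activity was scored by beta-lactamase reporter fluorescence in stably transfected HEK293 cells exposed to compounds for 16 h at 37C and 5% CO2. Substrate loading took 2 h at room temperature.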

[13] = target: Androgen receptor (Homo sapiens) (UniProt P10275); assay: qHTS assay to identify small molecule agonists of the androgen receptor (AR) signaling pathway using the MDA cell line (AID 743040; also: nearly all actives have a fitted effect of over 20% in size)
Method in brief: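 Luminescence from ONE-Glo, read after 30 min at room temperature, reflects MMTV-driven luciferase in MDA-kb2 cells (AR- and GR-responsive). Treatment lasted 16 h at 37C, 0% CO2.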

[14] = target: Androgen receptor (Homo sapiens) (UniProt P10275); assay: qHTS assay to identify small molecule antagonists of the androgen receptor (AR) signaling pathway using the MDA cell line (AID 743042; also: nearly all actives have a fitted effect of over 55% in size)
Method in brief: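 MDA-kb2 cells (human breast carcinoma, stably carrying an MMTV-luciferase reporter responsive to AR and GR) were plated at 3,000 cells/well and preincubated 5 hr at 37C, then given compound plus R1881 agonist for 16 h. ONE-Glo luminescence was read.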

[15] = target: Estrogen receptor (Homo sapiens) (UniProt P03372); assay: qHTS assay to identify small molecule antagonists of the estrogen receptor alpha (ER-alpha) signaling pathway (AID 743069; active = well fitted curve in the direction sought with a large enough effect in the signal ratio in the repeat runs, not every such curve was filed as active; the % refers to the signal ratio)
Method in brief: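 Estradiol-stimulated ER-alpha-UAS-bla HEK293 cells, 18 hr compound exposure at 37C. LiveBLAzer B/G substrate, 2 hr RT, fluorescence read.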

[16] = target: Estrogen receptor (Homo sapiens) (UniProt P03372); assay: qHTS assay to identify small molecule agonists of the estrogen receptor alpha (ER-alpha) signaling pathway (AID 743075; calls by dose curve;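 also: HEK293 GripTite cells with ER-alpha and UAS-driven beta-lactamase reporter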)
[17] = target: Estrogen receptor (Homo sapiens) (UniProt P03372); assay: qHTS assay to identify small molecule agonists of the estrogen receptor alpha (ER-alpha) signaling pathway using the BG1 cell line (AID 743079); also: nearly all actives have a fitted effect of over 20% in size; also: potency is read from the fitted curve at half-maximal effect
[18] = qHTS assay to identify small molecule antagonists of the estrogen receptor alpha (ER-alpha) signaling pathway using the BG1 cell line (AID 743080; calls by dose curve;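 also: BG1 cells stimulated with 17beta-estradiol alongside compound; series mostly up to about 70 µM; nearly all actives have a fitted effect of over 25% in size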)
Method in brief: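 Luminescence from a 4×ERE-luciferase reporter in BG1-Luc-4E2 cells served as read-out. Cells, pre-cultured 5 days in stripped-serum phenol-red-free medium, were exposed to compound with 17beta-estradiol co-stimulation for 21.5 h at 37 C.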

[19] = qHTS assay for identifying genotoxic compounds that show differential cytotoxicity against isogenic chicken DT40 cell lines with known DNA damage response pathways - Rev3 mutant cell line (AID 743014); also: nearly all actives have a fitted effect of over 55% in size; also: potency is read from the fitted curve at half-maximal effect
[20] = qHTS assay for identifying genotoxic compounds that show differential cytotoxicity against isogenic chicken DT40 cell lines with known DNA damage response pathways - wild type cell line (AID 743012); also: nearly all actives have a fitted effect of over 60% in size; also: potency is read from the fitted curve at half-maximal effect
Method in brief: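 Wild-type DT40 cells (300/well) exposed to compounds for 40 hours at 37 C/5% CO2. Viability read by CellTiter-Glo luminescence after 30 min at room temperature.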
% is scaled to controls: 0 for no effect and ±100 for the full control effect.

Chain of Estrogen receptor (Homo sapiens) (P03372 whole entry, looked up): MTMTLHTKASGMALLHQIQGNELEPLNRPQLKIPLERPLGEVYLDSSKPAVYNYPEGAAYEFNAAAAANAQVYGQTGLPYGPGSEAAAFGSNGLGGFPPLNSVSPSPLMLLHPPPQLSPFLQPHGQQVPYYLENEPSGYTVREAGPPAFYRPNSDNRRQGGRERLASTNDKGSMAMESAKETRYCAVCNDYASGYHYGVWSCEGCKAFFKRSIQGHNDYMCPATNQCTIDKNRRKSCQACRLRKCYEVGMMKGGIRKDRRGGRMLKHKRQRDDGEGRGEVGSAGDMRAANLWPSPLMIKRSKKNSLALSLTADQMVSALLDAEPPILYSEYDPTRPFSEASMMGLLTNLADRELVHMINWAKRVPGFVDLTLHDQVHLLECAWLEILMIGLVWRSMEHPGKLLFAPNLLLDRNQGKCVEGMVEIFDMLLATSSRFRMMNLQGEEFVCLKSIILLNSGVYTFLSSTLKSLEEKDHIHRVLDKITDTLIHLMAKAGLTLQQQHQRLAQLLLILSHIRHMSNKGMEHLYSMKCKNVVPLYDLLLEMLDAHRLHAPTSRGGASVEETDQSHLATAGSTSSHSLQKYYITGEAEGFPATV
Chain of Aromatase (Homo sapiens) (P11511 whole entry, looked up): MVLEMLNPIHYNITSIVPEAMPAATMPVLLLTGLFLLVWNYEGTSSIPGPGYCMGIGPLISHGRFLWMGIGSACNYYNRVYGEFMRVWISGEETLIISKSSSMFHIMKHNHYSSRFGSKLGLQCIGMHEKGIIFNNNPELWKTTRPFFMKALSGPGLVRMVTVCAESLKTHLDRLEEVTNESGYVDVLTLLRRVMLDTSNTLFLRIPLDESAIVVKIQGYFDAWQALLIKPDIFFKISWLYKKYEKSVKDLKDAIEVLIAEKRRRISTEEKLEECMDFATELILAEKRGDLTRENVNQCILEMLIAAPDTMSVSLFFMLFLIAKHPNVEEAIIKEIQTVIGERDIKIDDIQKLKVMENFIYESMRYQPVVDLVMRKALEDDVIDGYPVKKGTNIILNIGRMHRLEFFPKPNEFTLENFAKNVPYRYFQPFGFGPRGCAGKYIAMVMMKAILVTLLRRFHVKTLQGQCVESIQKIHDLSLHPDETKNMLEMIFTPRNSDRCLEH
Chain of Androgen receptor (Homo sapiens) (P10275 whole entry, looked up): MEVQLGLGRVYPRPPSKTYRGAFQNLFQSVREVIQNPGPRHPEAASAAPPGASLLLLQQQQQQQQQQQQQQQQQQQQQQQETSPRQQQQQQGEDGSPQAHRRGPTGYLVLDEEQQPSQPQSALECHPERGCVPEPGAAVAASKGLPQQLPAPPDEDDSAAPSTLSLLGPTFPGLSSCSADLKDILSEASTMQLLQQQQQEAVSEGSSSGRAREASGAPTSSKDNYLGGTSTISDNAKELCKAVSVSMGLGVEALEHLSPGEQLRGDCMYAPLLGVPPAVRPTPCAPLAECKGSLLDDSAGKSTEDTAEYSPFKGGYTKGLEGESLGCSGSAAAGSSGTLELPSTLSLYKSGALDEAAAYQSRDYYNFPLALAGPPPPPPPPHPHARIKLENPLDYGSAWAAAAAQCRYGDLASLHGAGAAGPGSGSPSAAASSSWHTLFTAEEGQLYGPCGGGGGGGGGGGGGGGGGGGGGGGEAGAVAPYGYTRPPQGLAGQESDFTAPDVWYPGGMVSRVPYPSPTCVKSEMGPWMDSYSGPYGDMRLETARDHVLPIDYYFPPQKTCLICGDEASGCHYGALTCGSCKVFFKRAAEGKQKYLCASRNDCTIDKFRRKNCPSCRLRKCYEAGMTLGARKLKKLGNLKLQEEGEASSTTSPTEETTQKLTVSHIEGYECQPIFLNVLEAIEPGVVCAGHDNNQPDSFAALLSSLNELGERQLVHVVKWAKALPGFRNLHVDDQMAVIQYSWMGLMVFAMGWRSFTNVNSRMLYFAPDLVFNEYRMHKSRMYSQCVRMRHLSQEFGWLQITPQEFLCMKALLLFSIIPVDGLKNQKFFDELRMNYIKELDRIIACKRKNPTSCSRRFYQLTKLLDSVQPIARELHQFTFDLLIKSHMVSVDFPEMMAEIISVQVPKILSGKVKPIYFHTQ

N=C(N)c1ccccc1
inactive: outcome [1] | Potency [2] | Potency [3] | Potency [4] | Potency [5] | Potency [6] | outcome [7] | outcome [8] | Potency [9] | Potency [10]

FC1(F)C(F)(F)C(F)(F)C2(F)C(F)(F)C(F)(F)C(F)(F)C(F)(F)C2(F)C1(F)F (stereo unspecified)
active: Potency [2] 21.1 µM
inactive: outcome [1] | Potency [3] | outcome [11] | outcome [12] | Potency [13] | Potency [4] | Potency [14] | Potency [5] | Potency [6] | outcome [7] | outcome [15] | outcome [8] | Potency [16] | Potency [17] | outcome [18] | Potency [9] | Potency [10]

CC(=O)OC/C=C(\C)CC/C=C(\C)CCC=C(C)C
active: Potency [2] 61.1 µM
inactive: outcome [1] | Potency [3] | Potency [4] | Potency [5] | Potency [6] | outcome [7] | outcome [15] | outcome [8] | Potency [16] | Potency [17] | Potency [9] | Potency [10]

CCO/C([O-])=N/c1c[n+](N2CCOCC2)no1
inactive: outcome [1] | Potency [2] | Potency [3] | Potency [4] | Potency [5] | Potency [6] | outcome [7] | outcome [15] | outcome [8] | Potency [16] | Potency [17] | Potency [9] | Potency [10]

N=c1nc(N2CCCCC2)cc(N)n1O
inactive: outcome [1] | Potency [2] | Potency [3] | Potency [4] | Potency [5] | Potency [6] | outcome [7] | outcome [15] | outcome [8] | Potency [16] | Potency [17] | outcome [18] | Potency [9] | Potency [10]

CC(=O)OCC(=O)[C@@]1(O)CC[C@H]2[C@@H]3CCC4=CC(=O)CC[C@]4(C)[C@H]3C(=O)C[C@@]21C
inactive: outcome [1] | Potency [19] | Potency [2] | Potency [3] | Potency [4] | outcome [15] | Potency [16] | Potency [17] | Potency [9] | Potency [10]

CCCCCCCCCCCCCC=O
active: Potency [17] 2.69 µM
inactive: viability change, negative = cytotoxic [1] -0.799% [at 7.04 µM] | activity change, negative = cytotoxicity [2] -24.1% [at 8.55 µM] | activity change, negative = cytotoxicity [3] 5.83% [at 7.04 µM] | viability change, negative = cytotoxic [4] -4.68% [at 8.47 µM] | activity change, negative = cytotoxic [5] -8.15% [at 8.44 µM] | activity, negative = inhibition [6] -3.68% [at 8.44 µM] | activation [7] 0.523% [at 8.08 µM] | activity, negative = inhibition [15] -10.5% [at 6.71 µM] | activity, negative = cytotoxicity [8] -17.6% [at 6.72 µM] | activation [16] 2.95% [at 6.71 µM] | activity change, negative = inhibition [18] 0.386% [at 8.47 µM] | activity change, negative = cytotoxicity [9] -2.15% [at 8.47 µM] | activity, negative = inhibition [10] -2.09% [at 8.47 µM]

COC(=O)NN
inactive: Potency [20] | Potency [2] | Potency [3] | Potency [4] | Potency [6] | outcome [7] | outcome [15] | outcome [8] | Potency [16] | Potency [17] | Potency [9] | Potency [10]

O=c1cc(-c2ccccc2)oc2ccccc12
active: Potency [20] 21.7 µM | Potency [19] 48.6 µM and 43.1 µM | Potency [2] 56.9 µM | Potency [17] 2.43 µM and 3.95 µM
inactive: Potency [3] | Potency [13] | Potency [4] | Potency [14] | Potency [5] | Potency [6] | outcome [7] | outcome [15] | outcome [8] | Potency [9]

COc1nc(N)nc2c1ncn2[C@@H]1O[C@H](CO)[C@@H](O)[C@@H]1O
inactive: outcome [1] | Potency [2] | Potency [3] | Potency [4] | outcome [7] | outcome [8] | Potency [9] | Potency [10]
